Source: PubChem BioAssay
This is a sample that favours compounds with a hit; in the whole collection about 0.46% have one here.
B2AR arrestin: qHTS assay of beta-arrestin-biased ligands of beta2-adrenergic receptor; Beta-2 adrenergic receptor (Homo sapiens), P07550; beta-arrestin recruitment to beta2AR, cell-based reporter; Potency, µM (top dose mostly 46.1 µM), without a hit: top-dose activation, most hits filed as activators; actives 0.02% (n = 330,000);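 note: potency is the fitted concentration of half-maximal effect; 0% = DMSO controls and full agonism = EC100 isoproterenol or metaproterenol; nearly all actives have a fitted effect of over 65% in size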
Target sequence (P07550 whole entry, looked up): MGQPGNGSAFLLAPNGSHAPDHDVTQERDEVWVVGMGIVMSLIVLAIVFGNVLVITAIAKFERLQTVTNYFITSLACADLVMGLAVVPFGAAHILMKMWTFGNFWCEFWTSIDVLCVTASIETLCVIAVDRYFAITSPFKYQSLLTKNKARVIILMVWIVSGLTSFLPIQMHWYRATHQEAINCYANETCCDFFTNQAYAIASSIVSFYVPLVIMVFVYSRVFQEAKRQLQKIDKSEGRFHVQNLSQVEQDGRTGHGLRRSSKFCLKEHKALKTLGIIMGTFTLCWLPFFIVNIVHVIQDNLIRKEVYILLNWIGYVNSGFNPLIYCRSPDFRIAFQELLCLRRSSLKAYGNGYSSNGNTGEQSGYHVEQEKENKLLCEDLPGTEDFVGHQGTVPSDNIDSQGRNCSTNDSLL
PKM2 act: qHTS Assay for Activators of Human Muscle isoform 2 Pyruvate Kinase | Potency, µM (doses to about 57.5 µM), without a hit: at the top dose activation, hits mostly activators | Pyruvate kinase PKM (Homo sapiens), P14618 | actives 0.34% (n = 260,000) | purified PKM2, Kinase-Glo ATP luminescence, activation; response scale: 0% is enzyme alone, no compound | AID 1631, 2009; note: potency is the fitted concentration of half-maximal effect; % is set by controls: 0 for no effect and ±100 for the full control effect; nearly all actives have a fitted effect of over 55% in size
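Purified hPK-M2 (>95%) run at intermediate activity with 0.1 mM ADP and 0.5 mM PEP in 50 mM imidazole pH 7.2, KCl, MgCl2; 1 h room temperature. ATP formed read by Kinase-Glo luminescence; normalized to uninhibited and no-enzyme controls.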
Chronic BCR inh: qHTS Assay to Find Inhibitors of Chronic Active B-Cell Receptor Signaling; ABC-DLBCL IkBa-CBG/CBR reporter, luminescence ratio, 4 h; AID 493014, 2011; actives 0.05% (n = 340,000); Potency, µM (titrated, usually from 46.1 µM), for the others: top-dose activity change, negative = inhibition, usual class: inhibitors; active = well fitted inhibition curve with a large enough effect in the signal ratio, with a control signal flat, not every such curve was filed as active; inconclusive = small, poorly fitted or top-dose-only effect, or effect the other way, or a change in a side signal; the % refers to the signal ratio;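 note: potency is the fitted concentration of half-maximal effect; plate controls were basal doxycycline-induced cells for no effect and cells given 10 µM MG132 for full effect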
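Doxycycline induced both beetle luciferases in TMD8 lymphoma cells; IKK-driven degradation limits the IkappaBalpha-fused green signal, while red luminescence normalises for cell number and nonspecific effects. Compounds tested up to 46 uM, 4 hrs.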
PINK1 expr mod: A Quantitative High throughput Screen to Identify Chemical Modulators of PINK1 Expression; PINK1 immunofluorescence, high-content cytometry, 24 h; Potency, µM (titrated, usually from 76.6 µM), for inactives: top-dose activation (PINK1 increase), usual class: activators; actives 0.2% (n = 410,000); active = well fitted activation curve with a large enough effect; inconclusive = small, poorly fitted or top-dose-only effect; cell line not stated here; note: potency is the fitted concentration of half-maximal effect; % of control where 0% means no effect; nearly all actives have a fitted effect of over 65% in size
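Readout is PINK1 immunofluorescence, quantified alongside mitochondrial, cell and nuclear markers by laser-scanning microplate cytometry. Cells from a stable line were exposed to compound titrations (5 concentrations) for 24 hours, with CCCP controls.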
miR-21 reporter: qHTS Assay for Modulators of miRNAs and/orActivators of miR-21 | HeLa miR-21 FLuc reporter, luciferase, 48 h | Potency, µM (top dose mostly 38.3 µM), without a hit: at the top dose activity change, positive = activation, actives largely listed as activators | 340,000 tested, under 10 active | AID 2288, 2010;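 note: % of control where 0% means no effect; miR-21 action dims this reporter so a rising signal means less miR-21 action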
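Using DMEM plus 10% FBS, HeLa miR-21-FLuc cells are incubated with test compounds (final up to about 40uM) for 48 hours; firefly luciferase signal is then imaged following reagent-mediated lysis.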
Pin1 inhibitor: qHTS Assay to Find Inhibitors of Pin1; AID 504891, 2011; Peptidyl-prolyl cis-trans isomerase NIMA-interacting 1 (Homo sapiens), Q13526; Pin1 FP peptide displacement, HiFluor488, 10 min; Potency, µM (top dose mostly 115 µM), for inactives: at the top dose activity, negative = inhibition, hits mostly inhibitors; actives 0.009% (n = 390,000); active = well fitted inhibition curve with a large enough effect in the polarisation, with a control signal flat, not every such curve was filed as active; inconclusive = small, poorly fitted or top-dose-only effect, or effect the other way, or a change in a side signal; inactive = no such curve, though single readings can be large or run the other way; the % refers to the polarisation; note: potency is the fitted concentration of half-maximal effect; % is set by controls: 0 for no effect and ±100 for the full control effect
Target sequence (Q13526 whole entry, looked up): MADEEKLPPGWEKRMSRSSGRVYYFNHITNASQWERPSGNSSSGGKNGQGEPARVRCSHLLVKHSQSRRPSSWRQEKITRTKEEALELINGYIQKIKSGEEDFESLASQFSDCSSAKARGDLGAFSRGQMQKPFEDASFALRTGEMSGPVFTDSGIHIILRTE
Numbers without * were called inactive; [ ] = another dose, or the depositor's remark. Unless noted, calls come from the whole dose curve; as a rule, active = well fitted curve in the direction sought with a large enough effect; inconclusive = small, poorly fitted or top-dose-only effect, or another doubt; inactive = no such curve, though single readings can be large; an effect the other way counts as inactive or inconclusive.

For O=C(Cn1cnnn1)Nc1cccc(S(=O)(=O)N2CCCCC2)c1 the results were B2AR arrestin 0%, PKM2 act 21%, Chronic BCR inh -1%, PINK1 expr mod 0%, miR-21 reporter -5% and Pin1 inhibitor 2%.
For O=C(c1ccc(S(=O)(=O)c2cccc(Cl)c2)c([N+](=O)[O-])c1)N1CCN(Cc2ccccc2)CC1 the results were B2AR arrestin -1%, PKM2 act 3.2µM*, Chronic BCR inh inconclusive, PINK1 expr mod -4%, miR-21 reporter 14% and Pin1 inhibitor 7%.
For Cc1nnc(NC(=O)CSc2ccc(-c3cccnc3)nn2)s1 the results were B2AR arrestin -1%, PKM2 act 2.8µM*, Chronic BCR inh 3%, PINK1 expr mod -2%, miR-21 reporter -3% and Pin1 inhibitor -2%.
For O=C(C[n+]1cc(Br)cc2ccccc21)c1ccc(Cl)cc1 the results were B2AR arrestin 0%, Chronic BCR inh 0%, PINK1 expr mod 14µM*, miR-21 reporter -4% and Pin1 inhibitor inconclusive.
Cc1cc(NC(=O)CSc2ccc3nnc(-c4ccc(F)cc4)n3n2)no1 was read as B2AR arrestin 0%, PKM2 act 5%, Chronic BCR inh 5%, PINK1 expr mod 3%[38.3 µM], miR-21 reporter -1% and Pin1 inhibitor -6%.
Cc1ccc(NC(=O)CSc2ncn(-c3ccccc3)n2)cc1C was read as B2AR arrestin 1%, PKM2 act 9%, Chronic BCR inh -3%, PINK1 expr mod -4%[38.3 µM], miR-21 reporter -2% and Pin1 inhibitor inconclusive.
COc1ccc2c(c1)OC(C)CN(CCNC(=O)c1cccc(N3CCNC3=O)c1)C2 (configuration not stated) was read as PINK1 expr mod 0%.
`CCn1nc(C)cc1C(=O)NCCN1Cc2ccccc2OC(c2ccccc2F)C1` (configuration not stated) gave PINK1 expr mod 2%.
CN(C)c1ccc(/C=C/c2cccc[n+]2[O-])cc1 was read as B2AR arrestin 0%, PKM2 act -6%, Chronic BCR inh inconclusive, PINK1 expr mod -1%, miR-21 reporter -53% and Pin1 inhibitor inconclusive.
`CCc1cc(=S)n2c([nH]c3ccccc32)c1C#N` gave B2AR arrestin 0%, PKM2 act -3%, Chronic BCR inh inconclusive, PINK1 expr mod 16µM*, miR-21 reporter 10% and Pin1 inhibitor -6%.
Screening Cc1cc(C(F)(F)F)c2c(N)c(C(=O)Nc3cc(C)on3)sc2n1 returned B2AR arrestin 0%, PKM2 act -2%, Chronic BCR inh 2%, PINK1 expr mod 22µM*, miR-21 reporter -49% and Pin1 inhibitor inconclusive.
Screening COC(=O)c1cccc(C(=O)NCc2nc(-c3cccc(NC(=O)c4ccoc4C)c3)oc2C)c1 returned PINK1 expr mod 3%.
For COC(=O)c1ccccc1-c1c2ccc(=N)cc-2oc2cc(N)ccc12 the results were B2AR arrestin -2%, Chronic BCR inh inconclusive, PINK1 expr mod 40µM* and Pin1 inhibitor inconclusive.
`Cc1cc(NC(=O)CSc2ccc(-c3ccccc3)nn2)no1` gave B2AR arrestin 0%, PKM2 act 16µM*, Chronic BCR inh -1%, PINK1 expr mod -2%, miR-21 reporter -6% and Pin1 inhibitor 1%.
For Cn1c(CCCOc2ccc(Cl)cc2Cl)nnc1SCC(=O)Nc1nccs1 the results were B2AR arrestin 0%, PKM2 act 11%, Chronic BCR inh -10%, PINK1 expr mod 13µM*, miR-21 reporter -2% and Pin1 inhibitor 0%.
`CCN(CC)S(=O)(=O)c1ccc(C)c(NC(=S)Nc2cccc(S(=O)(=O)N3CCCCCC3)c2)c1` gave B2AR arrestin inconclusive, PKM2 act 1%, Chronic BCR inh inconclusive, PINK1 expr mod 25µM*, miR-21 reporter 24% and Pin1 inhibitor -1%.
Screening O=C1S/C(=C/c2ccc(N3CCOCC3)o2)C(=O)N1Cc1ccc(F)cc1 returned B2AR arrestin 0%, PKM2 act 2µM*, Chronic BCR inh 8%, PINK1 expr mod 24%, miR-21 reporter -3% and Pin1 inhibitor inconclusive.
Cc1ccc(S(=O)(=O)N2CCCCC2)cc1NC(=O)Cn1cnnn1 was read as B2AR arrestin 0%, PKM2 act 14µM*, Chronic BCR inh -1%, PINK1 expr mod 1%, miR-21 reporter -13% and Pin1 inhibitor -1%.
COCc1c(C(=O)N2CC3CCC2C3)cnn1-c1nccc(-c2ccccc2OC)n1 (configuration not stated) was read as PINK1 expr mod 1%.
FC(F)(F)c1cnc(-c2cc3c(c(OCC4CCCO4)c2)OCCN(Cc2cccn2-c2nccs2)C3)c(Cl)c1 (configuration not stated) was read as PINK1 expr mod 0%.
For CCN(CC)c1ccc2nc3ccc(N)cc3[n+](-c3ccccc3)c2c1 the results were B2AR arrestin 0%, Chronic BCR inh inconclusive, PINK1 expr mod 10µM* and Pin1 inhibitor inconclusive.
For COc1cccc2ccc(CC(O)(c3ccccc3)c3ccccc3)nc12 the results were PINK1 expr mod 40µM*.
`Cc1cc(NC(=O)CSc2ccc(-c3ccc(F)cc3)nn2)no1` gave B2AR arrestin 0%, PKM2 act 7.1µM*, Chronic BCR inh -18%, PINK1 expr mod 1%, miR-21 reporter -4% and Pin1 inhibitor 16%.
Screening CCN1CCCC1CNC(=O)c1cnn(-c2nccc(-c3cc4ccccc4o3)n2)c1C (configuration not stated) returned PINK1 expr mod -1%.
CC(=O)Nc1sc(N/N=C/c2ccc(C)cc2)nc1-c1ccc(C)cc1 was read as B2AR arrestin 0%, PKM2 act 7.1µM*, Chronic BCR inh 9%, PINK1 expr mod 1%, miR-21 reporter -31% and Pin1 inhibitor 1%.
Screening CC1(C)CC(=O)C(C(c2cc([N+](=O)[O-])ccc2Cl)C2C(=O)CC(C)(C)CC2=O)C(=O)C1 returned PINK1 expr mod 5% and Pin1 inhibitor 5%.
